The values that follow come from PubChem BioAssay AID2428 (Vanderbilt High Throughput Screening Facility, 2010).

Potency and affinity values are given separately. Calls of active or inactive are those of the source.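 The calls were made as follows: active = compound whose fitted concentration response curve has an R squared above 0.5; inactive = the rest.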

Muscarinic acetylcholine receptor M3 (Homo sapiens), sequence (P20309 whole entry, looked up): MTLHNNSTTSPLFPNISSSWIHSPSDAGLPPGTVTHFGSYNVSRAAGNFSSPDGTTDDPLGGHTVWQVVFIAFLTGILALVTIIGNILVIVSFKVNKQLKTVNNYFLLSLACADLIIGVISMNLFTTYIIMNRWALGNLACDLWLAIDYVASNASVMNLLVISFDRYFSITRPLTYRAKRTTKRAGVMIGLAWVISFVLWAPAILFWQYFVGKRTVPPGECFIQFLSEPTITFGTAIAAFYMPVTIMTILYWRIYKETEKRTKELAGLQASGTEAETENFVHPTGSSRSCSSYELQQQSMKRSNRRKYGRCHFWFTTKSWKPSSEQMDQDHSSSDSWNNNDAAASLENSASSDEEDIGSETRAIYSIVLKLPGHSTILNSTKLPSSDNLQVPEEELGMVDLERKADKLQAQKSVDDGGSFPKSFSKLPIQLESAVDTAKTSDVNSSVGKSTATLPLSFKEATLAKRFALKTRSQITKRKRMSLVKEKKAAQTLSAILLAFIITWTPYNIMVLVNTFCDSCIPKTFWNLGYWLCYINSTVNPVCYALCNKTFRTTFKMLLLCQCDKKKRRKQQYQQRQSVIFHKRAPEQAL

This test concerns the target Muscarinic acetylcholine receptor M3 (Homo sapiens) (UniProt P20309). Briefly: potentiation of ACh response at M3 – cell-based, CHO-K1 hM3, Fluo-4 calcium, ACh EC20, selectivity assay for M1 PAM project, dose response (AID 2428). Conditions: series mostly up to 30 µM.
Regarding `Cn1cc(-c2cc(F)c(CN3C(=O)C(=O)c4ccccc43)c(F)c2)cn1`, the outcome was inactive.
Then `Cc1cc(NC(=O)CS(=O)(=O)c2cn(Cc3ccccc3Cl)c3ccccc23)no1`, with “inactive”; and `Cc1cc(NC(=O)CS(=O)(=O)c2cn(Cc3cccc(Cl)c3)c3ccccc23)no1`, with “inactive”.
Then `Cc1cc(NC(=O)CS(=O)(=O)c2cn(Cc3cc(Br)ccc3F)c3ccccc23)no1`, with “inactive”; and `O=C1C(=O)N(Cc2ccc(Oc3ccccc3)cc2)c2ccc(OC(F)(F)F)cc21`, with “inactive”; and `Cc1cc(NC(=O)CS(=O)(=O)c2cn(Cc3cccc(-c4ccn(C)n4)c3)c3ccccc23)no1`, with “inactive”.
In the case of `Cc1cc(NC(=O)CS(=O)(=O)c2cn(Cc3cccc(F)c3)c3ccccc23)no1` it was “inactive”; in that of `Cn1cc(-c2ccc(CN3C(=O)C(=O)c4ccccc43)c(F)c2)cn1`, “inactive”.
